Values without a mark were called inactive. Calls follow the shape of the full dose curve.
target: Acetylcholinesterase (Homo sapiens) (UniProt P22303); assay: Acetylcholinesterase (AChE) small molecule antagonists: enzyme-based qHTS assay with human liver microsomes (AID 1347399); details: Potency: qHTS inhibition; outcome: qHTS inhibition; series mostly up to 115 µM; activity change, negative = inhibition: at the top concentration; also: nearly all actives have a fitted effect of over 60% in size
Procedure, shortened: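 Recombinant human AChE (50 mU/mL in the enzyme mix) and human liver microsomes (0.25 mg/mL final) were preincubated with compound and NADPH (0.25 mg/mL final) for 30 min at 37 C. Acetylthiocholine/DTNB was then added; thiocholine was read colorimetrically after 10 min at room temperature.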
% is scaled to controls: 0 for no effect and ±100 for the full control effect.

Chain of Acetylcholinesterase (Homo sapiens) (P22303 whole entry, looked up): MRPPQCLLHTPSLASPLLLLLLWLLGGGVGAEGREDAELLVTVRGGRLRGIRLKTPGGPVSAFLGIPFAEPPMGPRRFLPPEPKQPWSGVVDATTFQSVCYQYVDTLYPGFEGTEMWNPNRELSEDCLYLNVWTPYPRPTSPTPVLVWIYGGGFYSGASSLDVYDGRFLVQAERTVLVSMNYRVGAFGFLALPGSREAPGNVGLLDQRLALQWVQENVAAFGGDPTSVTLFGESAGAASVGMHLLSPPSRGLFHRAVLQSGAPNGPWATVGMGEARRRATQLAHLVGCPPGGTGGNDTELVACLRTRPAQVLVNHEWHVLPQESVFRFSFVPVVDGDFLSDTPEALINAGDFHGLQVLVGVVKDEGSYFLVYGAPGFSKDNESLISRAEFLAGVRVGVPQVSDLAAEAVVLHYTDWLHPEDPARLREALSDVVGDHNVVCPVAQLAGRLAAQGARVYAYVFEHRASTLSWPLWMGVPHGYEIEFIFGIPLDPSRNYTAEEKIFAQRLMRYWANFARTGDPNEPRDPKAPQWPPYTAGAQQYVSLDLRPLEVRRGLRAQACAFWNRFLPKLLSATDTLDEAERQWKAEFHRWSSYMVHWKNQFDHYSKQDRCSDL

In order of falling “activity change, negative = inhibition” value:
1. CC[C@H](NC(=O)c1cc(F)ccc1NS(=O)(=O)c1cccc2cccnc12)c1ccccc1  15%
2. CC(C)=CCCC(C)C=O (centres undefined)  3.52%
3. Cc1ccc(Cl)cc1Cl  2.36%
4. CC(=O)CC(N)=O  2.25%
5. C=CC(=O)O[C@H]1C[C@@H]2CC[C@@]1(C)C2(C)C  1.46%
6. COCc1ccc(COC)cc1  1.15%
7. C=CC(C)=CCC=C(C)C  0.993%
8. CC(=O)C=O  0.886%
9. CC(=O)C(C)=O  0.823%
10. CC1=C(/C=C/C(C)=C/C=C/C(C)=C\C(=O)O)C(C)(C)CCC1  0.333%
11. CC1CCC(C(C)(C)O)CC1 (centres undefined)  0.324%
12. CC(=O)OCCC(C)CC(C)(C)C (centres undefined)  0.306%
13. O=C1OC(=O)C2C3C=CC(C3)C12 (centres undefined)  0.216%
14. OCCC(F)(F)C(F)(F)C(F)(F)C(F)(F)C(F)(F)C(F)(F)F  0.156%
15. CCCCC/C=C\CCC=O  0.146%
16. CCOc1ccccc1N  0.0249%
17. OCCc1ccncc1  0.009%
18. COCc1nnc(-c2ccc[n+]([O-])c2)n1-c1c(Cl)c(Cl)cc2[nH]c(=O)c(=O)[nH]c12  0%
19. O=Cc1ccc(F)c(Br)c1  -0.153%
20. CC/C=C\CCOC(=O)C(C)C  -0.291%
21. OCCN1CCOCC1  -0.297%
22. CCCO  -0.615%
23. CCC1(C)C(=O)N(Cl)C(=O)N1Cl (centres undefined)  -0.648%
24. O=C(O)CO  -0.764%
25. C=C(C)C(=O)OC  -0.84%
26. C1COC1  -1.16%
27. Clc1ccc2n[nH]nc2c1  -1.78%
28. CC(C)(O)c1ccccc1  -1.82%
29. O=C(O)c1cccc(Cl)n1  -2.14%
30. CC(C)(C)c1ccc(OCC2CO2)cc1 (centres undefined)  -2.42%
31. CC(C)[C@H]1CC[C@H](C)C[C@@H]1O  -3.04%

In order of rising “activity change, negative = inhibition” value:
1. CCN(CC)C(=O)Nc1ccc(OCC(O)CNC(C)(C)C)c(C(C)=O)c1 (centres undefined)  -0.764% [at 53 µM]
2. CCCCCCOc1ccccc1C(N)=O  -0.739% [at 53 µM]
3. Cc1ccccc1S  -0.731% [at 53 µM]
4. COc1cc(OC)cc(OC)c1  0.355% [at 53 µM]
5. CN(C)CCCO[C@@H]1[C@H]2OC(C)(C)O[C@H]2O[C@@H]1C(O)CO (some centres undefined)  2.56% [at 53 µM]
6. CO/N=C(\C(=O)N[C@@H]1C(=O)N2C(C(=O)O)=C(CSc3nc(=O)c(O)nn3C)CS[C@H]12)c1csc(N)n1  2.63% [at 53 µM]
7. O=C1OC(OC(=O)c2cccnc2Nc2cccc(C(F)(F)F)c2)c2ccccc21 (centres undefined)  3.65% [at 53 µM]

`CCCC(=O)O[C@]1(C(=O)COC(=O)CC)CC[C@H]2[C@@H]3CCC4=CC(=O)CC[C@]4(C)[C@H]3[C@@H](O)C[C@@]21C` was tested, and the activity change, negative = inhibition was -1.51% [at 23.6 µM].
